Bioassay records: PubChem, National Center for Advancing Translational Sciences (NCATS)
SW480 rerep = DNA re-replication induction in SW480 cells; Potency, µM (highest dose often 46.1 µM), for the others: at the highest dose re-replication activation, hits mostly activators; actives 1.8% (n = 340,000); AID 624297; SW480 DNA re-replication, Hoechst DNA content imaging, 48 h; further: % of control where 0% means no effect; nearly all actives have a fitted effect of over 55% in size
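Readout is total intensity of Hoechst-stained nuclei, excited at 405 nm and collected at 500-530 nm. Compound treatment lasted 48 hr at 37 C in 5% CO2 before staining.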
KB-V1 MDR tox = kills drug-selected multidrug resistant KB-V1 cells; Potency, µM (top dose mostly 46.1 µM), most hits filed as cytotoxic; KB-V1 MDR cells viability, CellTiter-Glo, 72 h; actives 3.4% (n = 400,000); further: on the % scale 0 is the no-effect control and ±100 the full control effect; nearly all actives have a fitted effect of over 60% in size
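Potencies derive from concentration-effect curves fitted to normalized luminescence (CellTiter-Glo) of KB-V1 cells treated for 72 h at 37 degrees C in phenol-red-free DMEM containing 10% FBS.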
MCF10A rerep = induces DNA re-replication in MCF 10a normal breast cells; MCF 10A DNA re-replication, Hoechst nuclear intensity, 48 h; Potency, µM (doses to about 46.1 µM), inactives show top-dose activity, positive = re-replication, usual class: activators; actives 2.9% (n = 350,000); AID 624296; further: % of control where 0% means no effect; nearly all actives have a fitted effect of over 50% in size
KB-3-1 tox = KB-3-1 parental cell cytotoxicity; KB-3-1 viability, CellTiter-Glo ATP luminescence, 72 h; Potency, µM (series often up to 46.1 µM), most hits filed as cytotoxic; actives 1.4% (n = 400,000); further: on the % scale 0 is the no-effect control and ±100 the full control effect; nearly all actives have a fitted effect of over 60% in size
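Cytotoxicity in the drug-sensitive parental line KB-3-1 was scored as loss of CellTiter-Glo luminescence following 72 h incubation with compound. Values come from curve fitting of normalized concentration-response data.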
ELG1 repair inh = ELG1-dependent DNA repair inhibition | Potency, µM (series often up to 46.1 µM), for inactives: at the top dose activity change, negative = inhibition, usual class: inhibitors | HEK293T ELG1-luciferase reporter, luminescence, 16 h; DNA damage induced by 5-fluorouridine | AID 504467 | actives 2.3% (n = 330,000); further: on the % scale 0 is the no-effect control and ±100 the full control effect; nearly all actives have a fitted effect of over 55% in size
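DMSO vehicle served as the neutral condition. Each well held 2,000 cells given 5-fluorouridine plus compound; after 16 hr at 37 °C/5% CO2, ONE-Glo was added and luciferase measured 30 min later.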
* hit, by the source's call; i = inactive; ? = inconclusive; / = no result shown. Shown are actives, neighbours in structure and some others; about 8.1% of the full set was active somewhere. The call rests on the fitted dose curve; in most records, active means well fitted curve in the direction sought with a large enough effect; inconclusive means small, poorly fitted or top-dose-only effect, or another doubt; inactive means no such curve, though single readings can be large; an effect the other way counts as inactive or inconclusive. Potency means the concentration at half of the fitted maximal effect.

SMILES	SW480 rerep	KB-V1 MDR tox	MCF10A rerep	KB-3-1 tox	ELG1 repair inh
Cc1ccc2c(c1)C(=O)C(=O)N2CCOc1ccccc1	4.11µM*	?	19.3%	?	10.0%
Cc1ccc(NC(=O)c2cc(S(=O)(=O)N3CCCCC3)cs2)cc1	0.3%	14.6µM*	?	?	?
O=C(NCc1ccccc1Cl)C(=O)NCC1OCCN1S(=O)(=O)c1ccc(F)cc1 (configuration not stated)	43.5%	/	2.5%	/	-26.7%
N#Cc1c(-c2ccccc2)nc(SCC(=O)N2c3ccccc3Sc3ccccc32)[nH]c1=O	9.5%	i	20.6µM*	i	-0.9%
CC(C)C(=O)N1CCN(c2ccc(NC(=O)c3cccs3)cc2)CC1	2.5%	i	2.1%	i	?
COc1ccc(C=CC(=O)c2cc(O)ccc2O)cc1	?	i	?	i	/
COCCn1nnnc1C(CC(C)C)N1CCN(c2nc3ccccc3s2)CC1 (configuration not stated)	-1.0%	i	0.7%	i	2.6%
CCN(CC)C(=O)CN1C(=O)C2(OCC(C)(c3ccccc3)CO2)c2ccccc21 (configuration not stated)	10.3%	i	-1.8%	i	-12.3%
Cc1cc(/C=C2/NC(=O)N(Cc3ccccc3F)C2=O)c(C)n1-c1ccccn1	0.82µM*	?	?	i	-6.5%
CCOC(=O)C1CCN(C(=O)c2cc3ccc4ccc(C)[nH]c4c3n2)CC1	/	i	/	i	/
COc1cc(CNC[C@H]2O[C@@H](n3ccc(N)nc3=O)[C@H](O)[C@@H]2O)ccc1OCc1ccc(C)cc1	/	i	/	i	/
Cc1cccc(-n2c(O)c(C=NCCCN3CCOCC3)c3ccccc3c2=O)c1	-6.8%	i	6.8%	i	?
Clc1ccc(/C=C/c2nc3ccccc3[nH]2)cc1	-4.3%	i	?	?	?
CCCn1c(-c2ccccc2)cc(SC)c(C#N)c1=O	5.8µM*	i	5.4%	i	-9.0%
COc1ccc(NC(=O)CSc2nnc3ccc(-c4cccnc4)nn23)cc1	0.5%	i	-7.8%	i	0.8%
COc1ccc(N2CCC(CNC(=O)Nc3cccc(OC)c3)C2)cc1 (configuration not stated)	12.5%	20.6µM*	?	i	-24.2%
O=C1NC(Cc2ccccc2)c2nc3cc(F)ccc3c(=O)n2-c2ncccc21 (configuration not stated)	/	i	/	i	/
Cc1ccc(OCC(=O)N2CCc3ccccc32)cc1	-4.7%	i	17.5%	i	?
CCCOc1ccc(C(=O)C(CN2CCOCC2)c2ccccc2)cc1 (configuration not stated)	11.2µM*	?	17.8µM*	?	?
COCCNC(=O)C1(C)CCCN(Cc2ccccc2N(C)C)C1 (configuration not stated)	/	?	/	i	/
CC(=O)c1c(C)[nH]c(C(=O)C(C)Sc2nnc(NC3CC3)s2)c1C (configuration not stated)	-2.4%	/	18.4µM*	/	-26.6%
CCOc1ccccc1CNC(=O)C1CCCN(c2nnc(C)c3c(C)n(-c4ccccc4)nc23)C1 (configuration not stated)	?	?	14.6µM*	?	?
O=c1[nH]c(C2CCN(S(=O)(=O)c3ccc(S(=O)(=O)NC4CC4)cc3)CC2)nc2c1nnn2Cc1ccccc1	-29.1%	i	?	i	18.3µM*
CCOc1ccc(S(=O)(=O)N2CCN(C(=O)c3ccc(C)c(S(=O)(=O)N4CCOCC4)c3)CC2)cc1	2.7%	20.6µM*	9.2%	?	?
Nc1c(C(=O)N2CCOCC2)sc(=S)n1-c1ccccc1	-11.6%	?	20.9%	i	16.1%
COc1ccc(NS(=O)(=O)c2cc([N+](=O)[O-])ccc2N/N=C\c2c(C)[nH]c3ccccc23)cc1	3.5%	?	9.2µM*	?	-3.6%
O=C(c1ccc([N+](=O)[O-])s1)N1CCCc2ccccc21	6.51µM*	?	13.5%	i	?
